About 7,900 targets were measured; listed, in parts, are those with a hit and a random draw of the rest. About 0.6% of all pairs of compound and target were hits.
Compound: NCC(=O)Nc1ccc(-n2nc(C(F)(F)F)cc2-c2ccc3c(ccc4ccccc43)c2)cc1
Assay: log2 fold change, soluble protein after heating vs DMSO (PISA); higher = thermal stabilisation; K562 cells, 10 uM, 30 min; active = over 0.2 and 3.5 SD of the protein, either way, in both replicates (recomputed)
Method in brief: (§1)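 Soluble protein was quantified by TMTpro 16plex LC-MS/MS after channel sums were equalised. It was obtained as the supernatant after 21,000xg for 90 min from pooled aliquots of K562 cells (2×10^6 cells/mL, 10 μM compound, 30 min) heated for 3 min across 48°C-58°C and extracted in PBS with 0.5% NP-40 at 4°C. Thermal stability values are relative to control samples and come from duplicates. They are given as log2 fold changes.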

Chain of UniProt O00418 (O00418 whole entry, looked up): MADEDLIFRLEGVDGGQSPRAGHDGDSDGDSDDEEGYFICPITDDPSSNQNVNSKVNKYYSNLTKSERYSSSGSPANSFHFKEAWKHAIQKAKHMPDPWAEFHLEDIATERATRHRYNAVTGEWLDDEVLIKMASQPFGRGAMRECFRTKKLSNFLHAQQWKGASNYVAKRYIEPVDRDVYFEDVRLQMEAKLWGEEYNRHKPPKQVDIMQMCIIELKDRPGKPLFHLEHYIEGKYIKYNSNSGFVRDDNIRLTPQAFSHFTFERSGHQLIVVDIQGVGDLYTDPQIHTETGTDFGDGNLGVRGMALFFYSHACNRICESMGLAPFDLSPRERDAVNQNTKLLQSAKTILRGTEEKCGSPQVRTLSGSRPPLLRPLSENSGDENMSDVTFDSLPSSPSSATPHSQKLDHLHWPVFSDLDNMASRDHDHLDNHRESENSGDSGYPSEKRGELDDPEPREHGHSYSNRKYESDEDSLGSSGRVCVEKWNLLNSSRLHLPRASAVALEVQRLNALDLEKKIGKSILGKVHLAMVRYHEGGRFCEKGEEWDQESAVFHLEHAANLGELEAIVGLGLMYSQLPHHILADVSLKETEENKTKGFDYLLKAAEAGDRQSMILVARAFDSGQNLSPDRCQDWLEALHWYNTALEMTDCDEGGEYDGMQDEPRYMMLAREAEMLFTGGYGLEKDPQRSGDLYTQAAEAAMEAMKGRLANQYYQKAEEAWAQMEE
Chain of UniProt Q16531 (Q16531 whole entry, looked up): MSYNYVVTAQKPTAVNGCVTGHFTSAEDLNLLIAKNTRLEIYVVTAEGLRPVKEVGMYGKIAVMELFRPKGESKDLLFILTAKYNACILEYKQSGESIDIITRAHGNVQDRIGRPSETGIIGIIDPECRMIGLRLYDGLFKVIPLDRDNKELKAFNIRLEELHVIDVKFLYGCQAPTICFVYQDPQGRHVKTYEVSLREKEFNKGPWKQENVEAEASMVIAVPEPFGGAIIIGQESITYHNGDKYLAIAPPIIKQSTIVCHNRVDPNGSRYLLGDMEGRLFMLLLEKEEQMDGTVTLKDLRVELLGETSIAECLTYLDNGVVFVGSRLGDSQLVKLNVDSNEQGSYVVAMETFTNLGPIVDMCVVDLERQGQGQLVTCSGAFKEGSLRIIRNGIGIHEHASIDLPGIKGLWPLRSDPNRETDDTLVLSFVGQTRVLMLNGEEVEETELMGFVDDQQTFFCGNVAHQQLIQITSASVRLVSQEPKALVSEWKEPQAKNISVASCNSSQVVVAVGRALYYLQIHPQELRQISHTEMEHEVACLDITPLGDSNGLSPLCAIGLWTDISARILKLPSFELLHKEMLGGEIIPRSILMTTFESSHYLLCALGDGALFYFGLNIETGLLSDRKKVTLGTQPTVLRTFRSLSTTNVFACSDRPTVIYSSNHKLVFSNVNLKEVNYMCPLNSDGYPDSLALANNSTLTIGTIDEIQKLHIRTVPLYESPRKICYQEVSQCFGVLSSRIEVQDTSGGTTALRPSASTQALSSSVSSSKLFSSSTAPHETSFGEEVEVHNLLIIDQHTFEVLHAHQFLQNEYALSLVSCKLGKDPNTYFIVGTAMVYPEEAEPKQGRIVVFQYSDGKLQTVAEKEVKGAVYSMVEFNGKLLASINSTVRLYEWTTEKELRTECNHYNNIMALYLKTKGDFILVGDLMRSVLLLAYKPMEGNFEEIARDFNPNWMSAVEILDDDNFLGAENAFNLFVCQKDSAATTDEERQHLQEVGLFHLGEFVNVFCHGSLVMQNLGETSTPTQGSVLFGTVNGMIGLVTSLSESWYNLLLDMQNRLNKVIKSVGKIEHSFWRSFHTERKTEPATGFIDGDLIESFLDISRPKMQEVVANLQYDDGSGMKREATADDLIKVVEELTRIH
Chain of UniProt Q8N612 (Q8N612 whole entry, looked up): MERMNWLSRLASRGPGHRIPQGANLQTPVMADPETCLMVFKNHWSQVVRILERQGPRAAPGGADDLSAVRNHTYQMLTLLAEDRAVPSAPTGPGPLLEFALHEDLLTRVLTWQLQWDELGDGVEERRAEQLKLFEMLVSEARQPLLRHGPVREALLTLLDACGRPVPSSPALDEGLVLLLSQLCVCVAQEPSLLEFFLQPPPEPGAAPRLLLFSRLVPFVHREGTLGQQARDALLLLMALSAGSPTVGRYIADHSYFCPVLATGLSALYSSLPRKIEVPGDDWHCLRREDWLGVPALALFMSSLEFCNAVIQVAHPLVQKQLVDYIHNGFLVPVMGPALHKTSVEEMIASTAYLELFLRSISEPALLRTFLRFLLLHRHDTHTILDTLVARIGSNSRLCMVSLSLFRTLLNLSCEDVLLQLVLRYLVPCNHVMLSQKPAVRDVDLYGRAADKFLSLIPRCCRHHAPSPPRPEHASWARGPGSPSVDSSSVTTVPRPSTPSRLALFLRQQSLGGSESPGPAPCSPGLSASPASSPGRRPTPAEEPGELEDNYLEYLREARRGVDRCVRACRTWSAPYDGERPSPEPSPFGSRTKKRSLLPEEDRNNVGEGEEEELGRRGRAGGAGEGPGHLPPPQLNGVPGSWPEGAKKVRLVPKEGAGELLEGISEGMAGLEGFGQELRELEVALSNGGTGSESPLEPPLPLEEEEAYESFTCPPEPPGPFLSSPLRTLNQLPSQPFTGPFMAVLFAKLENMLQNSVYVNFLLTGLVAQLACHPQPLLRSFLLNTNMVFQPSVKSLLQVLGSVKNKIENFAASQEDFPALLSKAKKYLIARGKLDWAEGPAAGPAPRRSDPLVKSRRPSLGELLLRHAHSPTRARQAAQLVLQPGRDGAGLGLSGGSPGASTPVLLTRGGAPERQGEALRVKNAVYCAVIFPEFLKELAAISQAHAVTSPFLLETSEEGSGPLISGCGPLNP
Chain of UniProt Q07973 (Q07973 whole entry, looked up): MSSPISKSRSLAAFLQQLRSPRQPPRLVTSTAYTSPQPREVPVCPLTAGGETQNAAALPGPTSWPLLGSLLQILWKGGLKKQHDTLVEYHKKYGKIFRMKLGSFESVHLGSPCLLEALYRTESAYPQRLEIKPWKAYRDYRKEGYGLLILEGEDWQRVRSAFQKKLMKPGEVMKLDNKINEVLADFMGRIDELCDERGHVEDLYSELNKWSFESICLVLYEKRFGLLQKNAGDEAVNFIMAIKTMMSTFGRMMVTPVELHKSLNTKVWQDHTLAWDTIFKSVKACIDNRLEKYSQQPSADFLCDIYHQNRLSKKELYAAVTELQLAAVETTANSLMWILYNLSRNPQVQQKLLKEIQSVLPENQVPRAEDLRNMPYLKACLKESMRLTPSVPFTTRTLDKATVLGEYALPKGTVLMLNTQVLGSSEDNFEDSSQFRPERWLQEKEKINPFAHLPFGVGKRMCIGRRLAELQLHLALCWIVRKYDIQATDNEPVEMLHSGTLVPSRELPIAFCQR
Chain of UniProt Q6P3W2 (Q6P3W2 whole entry, looked up): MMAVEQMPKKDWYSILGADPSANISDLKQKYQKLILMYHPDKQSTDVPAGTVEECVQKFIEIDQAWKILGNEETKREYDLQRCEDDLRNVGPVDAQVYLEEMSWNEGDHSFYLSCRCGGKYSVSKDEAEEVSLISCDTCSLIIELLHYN
Chain of UniProt P0CG12 (P0CG12 whole entry, looked up): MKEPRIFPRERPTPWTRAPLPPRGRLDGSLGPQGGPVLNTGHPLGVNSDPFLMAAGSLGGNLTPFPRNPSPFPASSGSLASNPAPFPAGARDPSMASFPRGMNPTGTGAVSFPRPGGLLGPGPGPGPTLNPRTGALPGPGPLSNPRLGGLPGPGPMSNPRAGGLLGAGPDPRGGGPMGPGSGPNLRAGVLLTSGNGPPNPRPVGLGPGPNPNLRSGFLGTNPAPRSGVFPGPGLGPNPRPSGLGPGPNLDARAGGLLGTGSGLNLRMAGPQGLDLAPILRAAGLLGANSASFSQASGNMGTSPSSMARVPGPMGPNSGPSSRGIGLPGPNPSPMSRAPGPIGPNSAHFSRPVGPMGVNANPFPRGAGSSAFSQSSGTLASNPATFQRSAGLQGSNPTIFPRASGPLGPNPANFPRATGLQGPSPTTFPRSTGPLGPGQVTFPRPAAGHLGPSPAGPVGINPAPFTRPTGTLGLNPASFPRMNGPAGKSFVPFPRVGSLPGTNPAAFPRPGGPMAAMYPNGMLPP
Chain of UniProt Q8WV16 (Q8WV16 whole entry, looked up): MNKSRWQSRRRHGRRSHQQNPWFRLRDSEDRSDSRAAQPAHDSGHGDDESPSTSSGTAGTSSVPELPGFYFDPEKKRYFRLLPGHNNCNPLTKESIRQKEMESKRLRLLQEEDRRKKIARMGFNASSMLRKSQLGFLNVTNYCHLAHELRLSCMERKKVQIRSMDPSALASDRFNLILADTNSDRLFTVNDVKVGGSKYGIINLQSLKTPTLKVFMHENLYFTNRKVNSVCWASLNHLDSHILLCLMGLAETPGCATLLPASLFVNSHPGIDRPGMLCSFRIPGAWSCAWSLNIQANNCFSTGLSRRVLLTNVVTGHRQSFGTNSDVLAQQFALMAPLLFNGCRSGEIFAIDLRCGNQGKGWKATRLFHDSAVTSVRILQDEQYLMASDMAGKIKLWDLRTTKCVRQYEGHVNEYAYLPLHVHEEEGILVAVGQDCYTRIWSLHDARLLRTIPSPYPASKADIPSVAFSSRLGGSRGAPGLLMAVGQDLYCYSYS
Chain of UniProt P25774 (P25774 whole entry, looked up): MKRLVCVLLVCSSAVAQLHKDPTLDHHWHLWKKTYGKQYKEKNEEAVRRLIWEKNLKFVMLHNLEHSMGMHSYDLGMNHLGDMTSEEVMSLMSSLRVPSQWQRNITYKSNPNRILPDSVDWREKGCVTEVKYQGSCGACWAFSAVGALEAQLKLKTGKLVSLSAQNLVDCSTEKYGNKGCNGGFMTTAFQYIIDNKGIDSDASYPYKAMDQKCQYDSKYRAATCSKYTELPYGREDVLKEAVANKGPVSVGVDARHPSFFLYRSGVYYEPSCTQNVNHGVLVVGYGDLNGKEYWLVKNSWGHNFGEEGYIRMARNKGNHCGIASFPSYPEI

Target | log2 fold change
ENTR1 (UniProt Q96C92) | -0.284 (inactive)
CTNNBL1 (UniProt Q8WYA6) | 0.175 (inactive)
EIF4G1 (UniProt Q04637) | -0.075 (inactive)
F2RL3 (UniProt Q96RI0) | -0.085 (inactive)
DNAJC24 (UniProt Q6P3W2) | -0.129 (inactive)
DNAL1 (UniProt Q4LDG9) | 0.05 (inactive)
FAM160A2 isoform 2 (UniProt Q8N612) | -0.26 (inactive)
CYP24A1 (UniProt Q07973) | 0.21 (inactive)
DNAH5 (UniProt Q8TE73) | 0.016 (inactive)
FAM135A (UniProt Q9P2D6) | -0.024 (inactive)
DERPC (UniProt P0CG12) | -0.16 (inactive)
DOP1A (UniProt Q5JWR5) | -0.051 (inactive)
CTSS (UniProt P25774) | 0.053 (inactive)
EEF2K (UniProt O00418) | -0.114 (inactive)
DENND1A isoform 6 (UniProt Q8TEH3) | -0.119 (inactive)
FAM117B (UniProt Q6P1L5) | 0.229 (inactive)
DLK1 (UniProt P80370) | -0.061 (inactive)
FADS1 (UniProt F5GYH4) | -0.191 (inactive)
DNAJB1 (UniProt M0R128) | -0.151 (inactive)
ELMO1 (UniProt Q92556) | -0.316 (inactive)
DOLPP1 (UniProt Q86YN1) | -0.003 (inactive)
DNAH10 (UniProt Q8IVF4) | 0.026 (inactive)

Compound: Nc1ccccc1NC(=O)c1ccc(CNC(=O)OCc2cccnc2)cc1 [entinostat]
Assay: as above
Method in brief: as §1

Target | log2 fold change
DDB1 isoform 2 (UniProt Q16531) | -0.237 (inactive)
EDRF1 (UniProt Q3B7T1) | -0.055 (inactive)
CWF19L2 (UniProt Q2TBE0) | -0.134 (inactive)
DNAJC24 (UniProt Q6P3W2) | 0.055 (inactive)
DNAH5 (UniProt Q8TE73) | -0.037 (inactive)
FAM135A (UniProt Q9P2D6) | -0.03 (inactive)
ENTPD7 (UniProt Q9NQZ7) | 0.236 (inactive)
CTSS (UniProt P25774) | -0.013 (inactive)
DHPS (UniProt M0R1T2) | 0.072 (inactive)
DCAF4 (UniProt Q8WV16) | 0.005 (inactive)
ELF1 (UniProt P32519) | -0.11 (inactive)
ERF (UniProt P50548) | -0.019 (inactive)
ELMO1 (UniProt Q92556) | 0.093 (inactive)
EID1 (UniProt Q9Y6B2) | 0.086 (inactive)
DNM2 isoform 4 (UniProt P50570) | 0.342 (inactive)
EPHB4 (UniProt P54760) | 0.122 (inactive)
DNAH10 (UniProt Q8IVF4) | -0.041 (inactive)
DCAF12 (UniProt Q5T6F0) | -0.003 (inactive)

Compound: O=C(CCCCCCC(=O)Nc1ccccc1)NO [vorinostat]
Assay: as above
Method in brief: as §1

Target | log2 fold change
DDB1 isoform 2 (UniProt Q16531) | -0.032 (inactive)
EDRF1 (UniProt Q3B7T1) | 0.083 (inactive)
CWF19L2 (UniProt Q2TBE0) | -0.184 (inactive)
EIF4G1 (UniProt Q04637) | 0.085 (inactive)
FAM160A2 isoform 2 (UniProt Q8N612) | -0.009 (inactive)
CYP24A1 (UniProt Q07973) | 0.067 (inactive)
DNAH5 (UniProt Q8TE73) | -0.103 (inactive)
DERPC (UniProt P0CG12) | -0.042 (inactive)
EIF2AK3 (UniProt Q9NZJ5) | -0.02 (inactive)
CTSS (UniProt P25774) | 0.15 (inactive)
EEF2K (UniProt O00418) | 0.19 (inactive)
EHBP1 (UniProt Q8NDI1) | -0.034 (inactive)
DCAF4 (UniProt Q8WV16) | 0.238 (inactive)
FAM117B (UniProt Q6P1L5) | 0.059 (inactive)
ERF (UniProt P50548) | 0.023 (inactive)
EID1 (UniProt Q9Y6B2) | -0.457 (inactive)
DNM2 isoform 4 (UniProt P50570) | -0.068 (inactive)
DNAH10 (UniProt Q8IVF4) | 0.083 (inactive)
DCAF12 (UniProt Q5T6F0) | -0.021 (inactive)

Compound: O=C(CCCCCCNC(=O)c1cnc(N(c2ccccc2)c2ccccc2Cl)nc1)NO [citarinostat]
Assay: as above
Method in brief: as §1

Target | log2 fold change
DDB1 isoform 2 (UniProt Q16531) | -0.203 (inactive)
CTNNBL1 (UniProt Q8WYA6) | 0.057 (inactive)
EDRF1 (UniProt Q3B7T1) | -0.044 (inactive)
CWF19L2 (UniProt Q2TBE0) | 0.13 (inactive)
DNAJC24 (UniProt Q6P3W2) | 0.102 (inactive)
FAM160A2 isoform 2 (UniProt Q8N612) | -0.154 (inactive)
CYP24A1 (UniProt Q07973) | -0.002 (inactive)
DNAH5 (UniProt Q8TE73) | 0.047 (inactive)
DERPC (UniProt P0CG12) | -0.049 (inactive)
ENTPD7 (UniProt Q9NQZ7) | 0.131 (inactive)
EIF2AK3 (UniProt Q9NZJ5) | -0.039 (inactive)
CTSS (UniProt P25774) | 0.19 (inactive)
EEF2K (UniProt O00418) | -0.05 (inactive)
EHBP1 (UniProt Q8NDI1) | -0.009 (inactive)
DCAF4 (UniProt Q8WV16) | -0.1 (inactive)
FAM117B (UniProt Q6P1L5) | -0.047 (inactive)
DLK1 (UniProt P80370) | -0.018 (inactive)
ELF1 (UniProt P32519) | -0.089 (inactive)
DOLPP1 (UniProt Q86YN1) | 0.075 (inactive)
DNM2 isoform 4 (UniProt P50570) | -0.113 (inactive)
DNAH10 (UniProt Q8IVF4) | 0.242 (inactive)
DCAF12 (UniProt Q5T6F0) | -0.033 (inactive)

Reference: the supplement of paper PMC10849652
